Screening data: PubChem BioAssay, National Center for Advancing Translational Sciences (NCATS)
Marburg entry inh – blocks Marburg virus binding to or entry into cells; Marburg virus pseudotyped entry inhibition, cell reporter; Potency, µM (top dose mostly 37.8 µM), without a hit: at the top dose activity change, negative = inhibition, actives largely listed as inhibitors; hit rate 1.8% among 300,000; calls by dose curve; tested in HEK293 cells; also: potency is read from the fitted curve at half-maximal effect; % is scaled to controls: 0 for no effect and ±100 for the full control effect
Lassa entry inh – inhibitors of Lassa virus binding or cell entry; Lassa virus pseudotype entry inhibition, cell reporter; Potency, µM (highest dose often 37.9 µM), inactives show top-dose activity change, negative = inhibition, actives largely listed as inhibitors; hit rate 1.2% among 300,000; AID 540256; calls by dose curve; tested in HEK293 cells; also: potency is read from the fitted curve at half-maximal effect; % is scaled to controls: 0 for no effect and ±100 for the full control effect; nearly all actives have a fitted effect of over 50% in size
Shiga inhibitor – blocks Shiga toxin action in Vero cells; hit rate 9.2% among 290,000; Vero cells, Shiga toxin protein synthesis inhibition reporter; AID 2315; inhibition, % at 38.7 µM; in the data active = inhibition mostly above about 28%, no sharp cut-off; inactive = mostly below about 43%; also: 0% is about no effect
VACV Venus inh – inhibitors of vaccinia virus (Venus reporter); Vaccinia virus Venus reporter expression, fluorescence; Potency, µM (top dose mostly 36.5 µM), for the others: top-dose activity change, negative = inhibition, hits mostly inhibitors; hit rate 0.46% among 330,000; AID 720580; calls by dose curve; tested in A549 cells; also: potency is read from the fitted curve at half-maximal effect; % is scaled to controls: 0 for no effect and ±100 for the full control effect; nearly all actives have a fitted effect of over 30% in size
CHX counter – affects cycloheximide protein synthesis inhibition readout, counter-screen | cell reporter, cycloheximide protein synthesis inhibition counterscreen | max response, % | hit rate 12% among 300,000 | AID 2314; in the data active = max response mostly above about 13%, no sharp cut-off; inactive = mostly below about 14%; also: read at 38.3 µM for the half of the compounds with a filed dose; 0% is about no effect
Vaccinia mCherry – inhibitors of vaccinia virus infection (mCherry reporter signal); Vaccinia virus mCherry reporter infection, fluorescence; Potency, µM (highest dose often 36.5 µM), inactives show at the top dose activity change, negative = inhibition, actives largely listed as inhibitors; hit rate 0.63% among 310,000; AID 720579; calls by dose curve; tested in A549 cells; also: potency is read from the fitted curve at half-maximal effect; % is scaled to controls: 0 for no effect and ±100 for the full control effect; nearly all actives have a fitted effect of over 35% in size
The depositor's hits bear a star; i = inactive; ? = inconclusive; · = no result given; ! = a repeat was not active; [ ] = remark or other dose. Only a selection was taken, and hits are over-represented in it overall.

SMILES	Marburg entry inh	Lassa entry inh	Shiga inhibitor	VACV Venus inh	CHX counter	Vaccinia mCherry
Cc1ccc(Nc2nc(NCc3ccco3)c3ccccc3n2)cc1	?	2.8µM*	43	11µM*	30*	?
Nc1cccc(-c2nc3ccc(C(=O)c4ccccc4)cc3[nH]2)c1	·	·	61*	·	33*	·
COc1[nH]c(/N=C/c2ccco2)c(C#N)c1C#N	·	·	·	14%	·	i
COC(=O)c1c(NC(=O)CS(=O)(=O)c2ccccc2)sc(C)c1C	-16%	-11%	·	?	·	?
Cc1cccn2c(CNC3CCCc4ccccc43)c(C(=O)N3CCCCC3)nc12 (centres undefined)	10µM*	?	-10	-5%	-2	-27%
O=C(NC(=O)c1ccccc1O)c1ccc2c(c1)CCO2	?	11µM*	-21	-9%	11	i
CCc1ccc(NC(=O)Nc2ccsc2C(=O)OC)cc1	·	·	42*	·	36*	·
Cc1nc2ccccc2c2oc(C(=O)NCC3COc4ccccc4O3)cc12 (centres undefined)	?	21µM*	-6	-16%	-3	?
O=C(Nc1cccc(C(F)(F)F)c1)c1cccnc1NCCO	18%[46.1 µM]	-24%[46.1 µM]	-1	-16%	-1	i
COc1ccc(Cc2[nH]n3c(=O)c(Cl)c(C)nc3c2-c2ccccc2)cc1	2%[46.1 µM]	11%[46.1 µM]	10	-9%	4	i
CN1CCN(C(=O)c2cc3c(=O)n4ccccc4nc3s2)CC1	18%[46.1 µM]	12%[46.1 µM]	49*	9%	12*	-8%
CC(=O)N/C(=C/c1ccc2c(c1)OCO2)C(=O)Nc1ccccc1	?	6%[46.1 µM]	80*	-7%	27*	i
CCCCN(CCCC)CCNC(=O)CSCc1ccc(C)cc1	7.1µM*	-11%[46.1 µM]	17	-16%	-1	-15%
Cc1ccc2nc(NC(=O)CSCC(=O)OCC(=O)c3ccc(Br)cc3)sc2c1	3.2µM*	7.9µM*	46	-12%	15*	-19%
O=S(=O)(c1ccccc1)N(CC(F)(F)F)c1ccc(C(O)(C(F)(F)F)C(F)(F)F)cc1	·	·	-14	11µM*!	-5	?
CSc1cccc(NC(=S)NC(=O)CCc2ccccc2)c1	·	·	22	·	23*	·
COc1cccc(C=NNc2nc3ccccc3s2)c1OC	?	-19%[46.1 µM]	·	5%	·	?
COc1cccc(C(=O)/C=C/Nc2ccc(S(=O)(=O)Nc3ccc(C(C)=O)cc3)cc2)c1	?	?	91*	?	51*	?
COC(C(=O)Nc1ccc(Br)cc1F)c1ccccc1 (centres undefined)	·	·	10	-12%	10	-23%
CC(=O)c1ccc(S(=O)(=O)NC2CC(=O)N(c3ccc(C)c(C)c3)C2)cc1 (centres undefined)	8%[46.1 µM]	0%	·	-14%	·	-11%
Cc1ccc(NC(=O)NCCCN2CCCC2=O)cc1C	·	·	33	·	11	·
COc1ccccc1NC(=O)CN1C(=O)CC(c2ccc(C)c(C)c2)=Nc2ccccc21	·	?	·	-6%	·	-10%
Cc1ncc2c(c1CNC(=O)/C=C/c1cccs1)CCN(C(=O)c1noc3c1CCCC3)C2	·	·	·	-2%	·	-8%
CS(=O)(=O)Nc1ccc(C(=O)Nc2ccccc2Cl)cc1	15%[46.1 µM]	19%[46.1 µM]	58	-7%	9	-7%
CC1CCN(c2ccc(C(=O)Nc3ccc4c(c3)OCO4)cc2[N+](=O)[O-])CC1	?	-28%	16	-12%	8	-23%
SMILES	Marburg entry inh	Lassa entry inh	Shiga inhibitor	VACV Venus inh	CHX counter	Vaccinia mCherry
CC(C)[C@@H](OCc1ccccc1)[C@H](C)CON=C1[C@H]2CCn3c(=O)n(-c4ccccc4)c(=O)n3[C@@H]2[C@H](O)[C@@H]2O[C@H]12	25%[14.2 µM]	·	·	·	·	·
CCN(CC)CCN(C(=O)/C=C/c1cccs1)c1nc2ccc(F)cc2s1	·	·	26	·	9	·
CC(=O)Nc1ccc2nc(NC(=O)c3ccc([N+](=O)[O-])s3)sc2c1	·	·	26	·	15	·
O=[N+]([O-])c1ccc(/C=N/N/C(=N/c2ccccn2)c2ccccn2)cc1	?	?	50	-2%	40*	i
Cc1cc(/C=C(\C#N)C(=O)Nc2ccccc2)c(C)n1-c1ccc2c(c1)OCO2	?	?	44*	?	41*	?
CCN(CC)c1ccc(N=Cc2ccc([N+](=O)[O-])o2)cc1	?	?	139*	?	57*	?
CCOc1ccc(NC(=S)N2CCCC2)cc1	11%[46.1 µM]	12%[46.1 µM]	20	7%	18	-14%
NC(=S)NN=Cc1nccc2c(C(F)(F)C(F)(F)C(F)(F)F)cccc12	·	·	·	1µM*	·	0.32µM*
Cc1ccc(C(=O)N/N=C\c2ccc([N+](=O)[O-])s2)cn1	14%	?	-13	-26%	-2	-3%
Cc1cccc(C)c1NC(=O)Cn1c(=O)n(Cc2ccc3c(c2)OCO3)c(=O)c2oc3ccccc3c21	·	17%[46.1 µM]	·	-6%	·	-10%
Cc1ccc(CN2[C@H](C)[C@H](c3ccccc3)OCCS2(=O)=O)cc1	·	·	·	-27%	·	-10%
C=CCn1c(C)cc(C(=O)COC(=O)/C=C/c2cccc(OC)c2)c1C	·	·	4	·	27*	·
N#C/C(=C\c1ccc(OCc2ccccc2)cc1)C(N)=O	14%[46.1 µM]	9%	90*	7%	24*	-8%
COc1ccc(CC(=O)NCc2nc3cccnc3n2Cc2ccc(C)cc2)cc1	·	4%[46.1 µM]	·	-9%	·	-16%
CCc1ccc(CNC(=O)COc2cc(=O)n(CC)c3ccccc23)cc1	26%[46.1 µM]	-19%[46.1 µM]	·	-22%	·	?
Cc1cc(C)c2nc(NC(=O)c3cc(C)on3)sc2c1	0%	9%	21	-17%	22*	·
CCc1ccc(Oc2c(C(F)(F)F)oc3c(CN4CCC(C)CC4)c(O)ccc3c2=O)cc1	-14%[46.1 µM]	2%[46.1 µM]	·	-3%	·	-4%
CCCN1C(=O)/C(=C/c2ccc(N3CCOCC3)cc2)NC1=S	·	·	32	·	12	·
COc1ccc(CNC(=O)c2ccc(NC(=O)N3CCCCc4ccccc43)cc2)c(OC)c1	·	?	·	-15%	·	i
OC(c1ccccc1)c1nc(-c2cc3ccccc3o2)cs1 (centres undefined)	·	·	·	-5%	·	i
CC(C)c1ccc(NC(=O)Nc2nc(C(N)c3ccccc3)cs2)cc1 (centres undefined)	·	·	·	?	·	-27%
CC(=O)c1ccc(NC(=O)CN(c2c(C)cccc2C)S(C)(=O)=O)cc1	·	·	99*	·	23*	·
COc1ccc(C(=S)Nc2ccc(C)cc2)cc1	?	1%	79*	-1%	51*	i
CC1(C(=O)Nc2ccc3c(c2)OCCO3)CCC(=O)N1C1CC1 (centres undefined)	·	·	·	5%	·	i
CC(Oc1ccc(Cl)cc1Cl)C(=O)Nc1ccc2oc(-c3ccncc3)nc2c1 (centres undefined)	2.1µM*	?	-9	·	-4	·
COC(=O)c1cccc(Nc2nc(-c3cccnc3)nc3ccccc23)c1	?	-15%[46.1 µM]	13	-24%	-2	-15%
O=C(CSc1ccc(-c2ccccn2)nn1)Nc1cccc(F)c1	?	?	32*	?	42*	?
CCOCCCn1c(=N)c(C(=O)NCc2ccc3c(c2)OCO3)cc2c(=O)n3cccc(C)c3nc21	5.2µM*	?	-3	·	-3	·
COc1ccccc1CNC(=O)CN(C)S(=O)(=O)c1ccc(Br)s1	-21%[46.1 µM]	-3%	57*	-5%	21*	-13%
CC(=O)c1ccc(Nc2ccc(-c3ccccc3C)nn2)cc1	-15%	2%	107*	·	55*	·
